Results on 17 compounds are retold here after PubChem BioAssay.

Test [1] deals with Tumor necrosis factor receptor superfamily member 10B (Homo sapiens) (UniProt O14763). The test can be described thus: viability loss of caspase-8 NB7 cells with TRAIL – with/without TRAIL, luminescence panel, confirmation (AID 651596). The settings on record: NB7 neuroblastoma + caspase-8, TRAIL sensitization, NB7 Caspase-8, with TRAIL, mean of runs, at 10 µM, stronger effect = higher value.

Experiment in test [2]: as above
The note with it: NB7 neuroblastoma + caspase-8, without TRAIL, NB7 Caspase-8, without TRAIL, mean of runs, at 10 µM.

Sequence of Tumor necrosis factor receptor superfamily member 10B (Homo sapiens) (O14763 whole entry, looked up): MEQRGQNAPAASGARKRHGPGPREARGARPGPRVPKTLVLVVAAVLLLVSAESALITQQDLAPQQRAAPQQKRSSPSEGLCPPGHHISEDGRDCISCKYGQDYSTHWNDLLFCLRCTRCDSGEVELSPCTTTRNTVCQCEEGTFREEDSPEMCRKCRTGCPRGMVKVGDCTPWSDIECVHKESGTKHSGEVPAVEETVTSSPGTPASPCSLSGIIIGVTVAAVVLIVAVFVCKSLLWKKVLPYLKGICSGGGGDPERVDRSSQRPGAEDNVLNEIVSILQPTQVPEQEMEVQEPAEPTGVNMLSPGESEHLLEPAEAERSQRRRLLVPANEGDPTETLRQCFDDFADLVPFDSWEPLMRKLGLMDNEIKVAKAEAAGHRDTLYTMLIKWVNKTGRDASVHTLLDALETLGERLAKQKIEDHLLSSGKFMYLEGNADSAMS

`COc1ccc(-c2ccc3ccccc3n2)cc1`: the activity in test [1] is 32.4%; in test [2], 16%.
With `CC(C)(C)c1ccc(C(=O)Nc2cnccn2)cc1`, the figures for the activity in test [1] and in test [2] were 78.5% and 82.2%, respectively.
On to `N/C(=N\OC(=O)COc1ccc(Cl)cc1Cl)c1ccccn1`, for which the activity was 37% in test [1] and 52.3% in test [2].
For the compound `CCCc1cc2c(=O)c(-c3ccc4c(c3)OCCO4)coc2cc1OC(=O)c1ccco1`, the activity stood at 65.5% in test [1] and 66.4% in test [2].
On to `O=C(/C=C/c1ccco1)Nc1ccccc1C(=O)O`, for which the activity turned out to be 45.1% in test [1] and 42.1% in test [2].
For `CC(C)(C)c1ccc(O)c(/C=N\O)c1` the same measures were 60.4% and 72.9%.
For `Cc1cccc(/C=C/c2nc3ccccc3c(=O)[nH]2)c1`, the activity in test [1] was 61.5%; in test [2] it was 65%.
As for `Cc1cc(NC2CCCC2)n2ncc(-c3ccccc3)c2n1`, the activity in test [1] and in test [2] was 69.1% throughout.
On to `N/C(CCS(=O)(=O)c1ccc(Cl)cc1)=N\OC(=O)c1ccc(Cl)cc1`, for which the activity in test [1] stood at 98.2%; in test [2], 93.3%.
As to `Cc1cccc(Cn2ncc(Cl)c(Cl)c2=O)c1`, the activity worked out at 92.2% in test [1] and 98.9% in test [2].
Consider `COc1ccc2[nH]c(C(=O)Nc3cccc(C)n3)cc2c1`, for which the activity in test [1] was 58.8%; in test [2], 59.5%.
Turning to `COCC(C)n1c(C)cc(C(=O)COC(=O)c2n[nH]c3ccccc23)c1C` (centres undefined), the activity in test [1] was 58.5%; in test [2] it was 51.9%.
Turning to `CC(C)c1ccc(/C=C/c2ccc(=O)n(C)n2)cc1`, the activity in test [1] is 68.1%; in test [2], 66.6%.
As for `O=C1Nc2cc(C(=O)NCCN3CCCCCC3)ccc2S/C1=C/c1ccccc1F`, the activity was 82.5% in test [1] and 96% in test [2].
With `O=C(N/N=C/c1ccc([N+](=O)[O-])o1)c1cc(-c2ccc(-c3ccccc3)cc2)nc2ccccc12`, the values for the activity in test [1] and in test [2] were 85.8% and 89.3%, respectively.
For `C/C(=N\Nc1nc2ccccc2[nH]1)c1cc2ccccc2o1` the same measures were 47.5% and 43.7%.
For the compound `CCOC(=O)c1cnc(-n2nc(C)cc2C)nc1N(C)C`, the activity in test [1] was 55.4%; in test [2] it was 52.1%.
